# Assay results taken from PubChem BioAssay (NCATS).
# Values without a mark were called inactive. Records with an inconclusive call do not appear. A call without a number means that no potency is given here. The source made the active and inactive calls. The call rests on the fitted dose curve; in most records, active means well fitted curve in the direction sought with a large enough effect; inconclusive means small, poorly fitted or top-dose-only effect, or another doubt; inactive means no such curve, though single readings can be large; an effect the other way counts as inactive or inconclusive.
# Key:
# [1] = molecular target: Glutathione peroxidase 1 (Homo sapiens) (UniProt P07203); assay: Primary qHTS Assay for Inhibitors of Recombinant Selenoprotein Glutathione Peroxidase 1 (GPX1) (AID 1845191); further: nearly all actives have a fitted effect of over 65% in size
# Summary of the method: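 GPX1 10 nM, GR 100 nM, GSH 1 mM, NADPH 0.5 mM, CHP 0.5 mM (final). 30-min cpd preincubation, RT. Ex340/Em450 read t=0, t=15 min.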
# [2] = molecular target: Phospholipid hydroperoxide glutathione peroxidase GPX4 (Homo sapiens) (UniProt P36969); assay: Primary qHTS Assay for Inhibitors of Recombinant Selenoprotein Glutathione Peroxidase 4 (GPX4) (AID 1845192); further: nearly all actives have a fitted effect of over 65% in size; further: potency means the concentration at half of the fitted maximal effect; on activity change, negative = inhibition: series mostly up to about 50 µM
# Summary of the method: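 qHTS, GR-coupled: GPX4 200 nM + cpd 30 min RT → GSH 1 mM, NADPH 0.5 mM, GR 100 nM → CHP 0.5 mM start; fluor 340/450 at t0 and t15 min; no-enzyme wells as control.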
# [3] = molecular target: Luciferin 4-monooxygenase (Photinus pyralis) (UniProt P08659); assay: Primary firefly luciferase (FLuc) qHTS assay for identification of artifact compounds. (AID 1845220); details: outcome: dose series up to 54.1 µM; further: series mostly up to about 54 µM; nearly all actives have a fitted effect of over 60% in size
# Summary of the method: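 In this counter-screen for luciferase artifacts, test compounds met substrate (10 uM each luciferin and ATP) before 10 nM enzyme started the reaction. Light output was measured 5 min later.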
# [4] = Primary fluorescence-based thiol-reactive (MSTI) qHTS assay for identification of artifact compounds. (AID 1845221);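 further: series mostly up to about 54 µM; thiol-reactive compounds lower the probe fluorescence signal; nearly all actives have a fitted effect of over 65% in size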
# Summary of the method: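 First, 4 uM MSTI in 2% DMSO/PBS pH 7.4 was dispensed; next, compounds were added; then plates sat 1 h at room temperature without light. Finally, emission at 598 nm was recorded.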
# [5] = system: Nanoluciferase (engineered Oplophorus gracilirostris luciferase); assay: Primary Nanoluciferase (NLuc) qHTS assay for identification of artifact compounds. (AID 1845222);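 further: NLuc secreted into diluted conditioned medium of S16 cells; series mostly up to about 54 µM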
# Summary of the method: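 Using secreted nanoluciferase in S16 culture medium (0.22 um filtered, 1:55 dilution), compounds were preincubated 15 min at RT. Signal was generated with Nano-Glo reagent (1:100) over 5 min.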
# [6] = Primary redox qHTS assay for identification of artifact compounds. (AID 1845223)
# Summary of the method: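 Redox-cycling detection via DTT (250 uM final) oxidation coupled to Amplex Red (25 uM)/HRP (250 mU/mL) in HBSS. 15 min preincubation plus 30 min after DTT, room temperature. Ex/Em 525/598 nm; 4-parameter Hill fit against DMSO and 10 uM DA3003.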
# Chain of Phospholipid hydroperoxide glutathione peroxidase GPX4 (Homo sapiens) (P36969 whole entry, looked up): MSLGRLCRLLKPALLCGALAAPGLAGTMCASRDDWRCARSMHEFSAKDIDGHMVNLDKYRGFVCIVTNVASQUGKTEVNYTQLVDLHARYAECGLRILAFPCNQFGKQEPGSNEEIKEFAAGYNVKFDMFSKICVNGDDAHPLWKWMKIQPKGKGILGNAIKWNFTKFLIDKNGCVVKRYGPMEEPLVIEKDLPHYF
# Chain of Glutathione peroxidase 1 (Homo sapiens) (P07203 whole entry, looked up): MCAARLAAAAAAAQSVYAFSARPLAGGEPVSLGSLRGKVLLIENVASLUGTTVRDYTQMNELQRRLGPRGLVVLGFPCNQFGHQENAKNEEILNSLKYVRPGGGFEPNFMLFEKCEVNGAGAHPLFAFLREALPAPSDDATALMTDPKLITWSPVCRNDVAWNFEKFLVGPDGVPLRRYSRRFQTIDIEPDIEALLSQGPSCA
compound,measurement,setting,value
CCSc1ccc2c(c1)N(CCCN1CCN(C)CC1)c1ccccc1S2,Potency,[1],inactive
same,Potency,[2],inactive
O=C1c2ccccc2C(=O)c2c1ccc(O)c2O,Potency,[1],inactive
same,Potency,[2],inactive
CCC[C@@H]1C[C@@H](C(=O)N[C@@H]([C@H]2O[C@H](SC)[C@H](O)[C@@H](O)[C@H]2O)[C@H](C)Cl)N(C)C1,Potency,[1],inactive
same,Potency,[2],inactive
Cc1cccc(C)c1NC(=O)C1CCCCN1C (stereo unspecified),Potency,[1],inactive
same,Potency,[2],inactive
FC(F)(F)C(F)(F)C(F)(F)C(F)(F)C(F)(F)C(F)(F)F,Potency,[1],inactive
same,Potency,[2],inactive
CC(=O)Nc1ccc(NC(=S)NC(=O)c2ccc(C(C)(C)C)cc2)cc1,Potency,[1],inactive
same,Potency,[2],inactive
same,outcome,[3],inactive
same,outcome,[4],inactive
same,outcome,[5],inactive
same,outcome,[6],inactive
CC(=O)Nc1c(I)c(C(=O)O)c(I)c(N(C)C(C)=O)c1I,Potency,[1],inactive
same,Potency,[2],inactive
COC(=O)c1ccccc1O,Potency,[1],inactive
same,Potency,[2],inactive
C[C@H](NCCc1ccc(O)cc1)[C@H](O)c1ccc(O)cc1,Potency,[1],inactive
same,Potency,[2],inactive
C[C@H]1O[C@@H](O[C@H]2[C@@H](O)C[C@H](O[C@H]3[C@@H](O)C[C@H](O[C@H]4CC[C@@]5(C)[C@H](CC[C@@H]6[C@@H]5C[C@@H](O)[C@]5(C)[C@@H](C7=CC(=O)OC7)CC[C@]65O)C4)O[C@@H]3C)O[C@@H]2C)C[C@H](O)[C@@H]1O,Potency,[1],inactive
same,Potency,[2],inactive
same,outcome,[3],inactive
same,outcome,[4],inactive
same,outcome,[5],inactive
same,outcome,[6],inactive
C=C(C)C1CC=C(C)CC1 (stereo unspecified),Potency,[1],inactive
same,Potency,[2],inactive
CCCCCCCCCCCCCC(=O)OCC(COP(=O)([O-])OCC[N+](C)(C)C)OC(=O)CCCCCCCCCCCCC (stereo unspecified),Potency,[1],inactive
same,Potency,[2],inactive
O=C(O)Cc1cc(I)c(Oc2ccc(O)c(I)c2)c(I)c1,Potency,[1],inactive
same,Potency,[2],inactive
same,outcome,[3],inactive
same,outcome,[4],inactive
CC(C)(CO)[C@@H](O)C(=O)NCCC(=O)NCCSSCCNC(=O)CCNC(=O)[C@H](O)C(C)(C)CO,Potency,[1],inactive
same,Potency,[2],inactive
C[C@@H](O)[C@H]1C(=O)N2C(C(=O)[O-])=C(SC3Cn4cnc[n+]4C3)[C@H](C)[C@H]12 (stereo partly specified),"activity, negative = inhibition",[1],-13.7% [at 9.52 µM]
same,"activity change, negative = inhibition",[2],-27.3% [at 9.73 µM]
NC(=S)NS(=O)(=O)c1ccc(N)cc1,Potency,[1],inactive
same,Potency,[2],inactive
CC(O)[C@H]1CC[C@H]2[C@@H]3CC[C@@H]4C[C@@H](O)CC[C@]4(C)[C@H]3CC[C@]12C (stereo partly specified),Potency,[1],inactive
same,Potency,[2],inactive
Cc1nc(NS(=O)(=O)c2ccc(N)cc2)nc(C)c1Br,Potency,[1],inactive
same,Potency,[2],inactive
Cc1cc(-c2ccc(N=Nc3ccc4c(S(=O)(=O)O)cc(S(=O)(=O)O)c(N)c4c3O)c(C)c2)ccc1N=Nc1ccc2c(S(=O)(=O)O)cc(S(=O)(=O)O)c(N)c2c1O,Potency,[1],inactive
same,Potency,[2],inactive
CCCCC(CC)CCC(CC(C)C)OS(=O)(=O)O (stereo unspecified),Potency,[1],inactive
same,Potency,[2],10 µM (active)
CO[C@H]1C[C@@H]2CC[C@@H](C)[C@@](O)(O2)C(=O)C(=O)N2CCCC[C@H]2C(=O)O[C@H]([C@H](C)C[C@@H]2CC[C@@H](OC(=O)C(C)(CO)CO)[C@H](OC)C2)CC(=O)[C@H](C)/C=C(\C)[C@@H](O)[C@@H](OC)C(=O)[C@H](C)C[C@H](C)/C=C/C=C/C=C/1C,Potency,[1],inactive
same,Potency,[2],inactive
same,outcome,[3],inactive
same,outcome,[4],inactive
same,outcome,[5],inactive
same,outcome,[6],inactive
